According to ChEMBL document CHEMBL1157539, “Thousands of chemical starting points for antimalarial lead identification” (Nature, 2010):

Test system: Plasmodium falciparum
Experiment: GSK_TCMDC: Inhibition of Plasmodium falciparum Dd2 in whole red blood cells, using parasite LDH activity as an index of growth. Test compounds present at 2uM
Assay type: functional

| SMILES | Inhibition [%] |
| --- | --- |
| Cc1cc(NCCc2ccccc2)nc(NC(=N)Nc2cccc(Cl)c2)n1 | 100 |
| O=C(O)C(F)(F)F.O=C1CCCN1CCCNCc1ccc(-c2ccc(-c3nc4cc(C(F)(F)F)ccc4[nH]3)cc2)cc1 | 98 |
| COc1ccc(N2CCN(CCCCNC(=O)c3ccc(/C=C/c4ccc(Cl)c(Cl)c4)cc3)CC2)c(OC)c1 | 51 |
| O=C(Nc1ccc(Cl)cc1)c1ccc(CN2CCCN(Cc3cccc(Cl)c3)CC2)cc1.O=C(O)C(F)(F)F | 15 |
| Cc1c(Cl)ccc2c(C(=O)Nc3ccncc3)cc(-c3cccnc3)nc12 | 83 |
| Cc1cccc2nc(-c3ccc(-c4ccc(NC(=O)NCc5cccc(F)c5)cc4)s3)[nH]c12 | 43 |
| COC(=O)c1cccc(CNCc2ccc(-c3ccc(-c4nc5cccc(C)c5[nH]4)cc3)cc2)c1.O=C(O)C(F)(F)F | 86 |
| Cc1cc(CN2CCCN(c3ccc4c(c3)CCN(Cc3ccc(-c5ncc[nH]5)cc3)CC4)CC2)n(C)n1 | 8 |
| CCOc1ccc(S(=O)(=O)N(C)c2ccc(OCC(=O)Nc3nccs3)cc2)cc1 | 4 |
| O=C(Nc1ccccc1O)C1CCN(c2ncnc3cc(-c4ccc(F)cc4)sc23)CC1 | 94 |
| Clc1ccc(OCc2ccccc2)c(-c2nc(-c3nc4ncc(Br)cc4[nH]3)cs2)c1 | 77 |
| CC(C)(C)CNCC(C)(C)c1nc(-c2ccc(Cl)c(O)c2)c(-c2ccncc2)[nH]1.Cl | 98 |
| CCCCN1Cc2c(n(CC(=O)Nc3ccccc3)c3cc(-c4ccccc4)nn3c2=O)C1=O | 60 |
| CCCN(CCC)C(=S)N/N=C1/C(=O)Nc2ccccc21 | 86 |
| O=C(NC(c1ccccc1)c1ccccc1)C(c1cc2ccccc2o1)N1CCN(C(c2ccccc2)c2ccccc2)CC1 (centres undefined) | 78 |
| O=C(Nc1ccc(Cl)cc1)Nc1cccc(-c2ccc(-c3nc4ccccc4[nH]3)cc2)c1 | 6 |
| Br.CC(=O)CSC(C=Cc1ccc(N(C)C)cc1)=Nc1ccccc1 | 42 |
| Cc1ccc(Cn2nc(N3CCNCC3)ccc2=O)cc1NC(=O)Nc1ccc(-c2ccccc2)cc1.O=C(O)C(F)(F)F | 20 |
| COc1ccc(C2CC(c3cccs3)=NN2C(=O)COc2cccc3c2CCCC3O)cc1OC (centres undefined) | 62 |
| CCCCn1c(Sc2ccc(C#N)c([N+](=O)[O-])c2)nnc1-c1cccc(Cl)c1 | 87 |

| SMILES | Inhibition [%] |
| --- | --- |
| CC(C)NCc1ccc(-c2ccc(-c3nc4cc(C(F)(F)F)ccc4[nH]3)cc2)cc1.O=C(O)C(F)(F)F | 98 |
| C=CCOC(=O)N1CCC(CNCc2cccc(-c3ccc(-c4nc5cc(C(F)(F)F)ccc5[nH]4)cc3)c2)C1.O=C(O)C(F)(F)F (centres undefined) | 96 |
| CC12CN3CC(C)(CN(C1)C3c1cc(Br)ccc1O)C2O (centres undefined) | 2 |
| N#CCCN1CCN(Cc2cccc(-c3ccc(-c4nc5cc(F)ccc5[nH]4)cc3)c2)CC1.O=C(O)C(F)(F)F | 35 |
| CCNc1cc(C(=O)N[C@@H](Cc2ccccc2)[C@H](O)CNC2(CC)CC2)cc(N2CCCCS2(=O)=O)c1.Cl | 94 |
| Cc1ccc(-c2nnc(Nc3ccc(OCC(N)=O)cc3)c3ccccc23)cc1S(=O)(=O)NCC1CCCO1 (centres undefined) | 70 |
| O=C(NC1CCN(CCCc2ccccc2)CC1)c1ccc(-c2cccc(C(F)(F)F)c2)s1.O=C(O)C(F)(F)F | 47 |
| O=[N+]([O-])c1cccc(/C=N/Nc2ccnc3ccc(C(F)(F)F)cc23)c1 | 35 |
| CCCCCCc1cc(Oc2c(I)cc(C[C@H](N)C(=O)O)cc2I)ccc1O | 0 |
| CN(c1ccc2c(c1)nc(Nc1ccc(Cl)cc1)n2C)c1ccnc(Nc2ccc(CS(C)(=O)=O)cc2)n1.Cl | 52 |
| COc1ccc(-c2ccc(NC(=O)c3cccc(C#N)c3)cc2)cc1CN1CCCN(C)CC1.O=C(O)C(F)(F)F | 70 |
| Clc1cc(Nc2ccnc3ccc(Br)cc23)ccc1Oc1ccc(Cl)c2ccccc12 | 86 |
| O=C(/C=C/c1ccc(Cl)c(Cl)c1)NCCCCCN1CCC(NC(=O)Nc2ccc(OC(F)F)cc2)CC1 | 18 |
| CC(ON1C(N)=NC(N)=NC1(C)C)c1ccccc1 (centres undefined) | 58 |
| C[C@@H](C(=O)N1CCOCC1)N1CC[C@H](NS(=O)(=O)c2ccc3ccnc(N)c3c2)C1=O.O=CO | 61 |
| Cc1cc(Nc2cccc(C(F)(F)F)c2)nc(Nc2cccc(C(F)(F)F)c2)n1 | 73 |
| CCN(CC)CCN(Cc1ccc(-c2ccc(C(F)(F)F)cc2)cc1)C(=O)Cn1c(CCc2cc(F)c(F)c(F)c2)nc(=O)c2ccccc21.O=C(O)C(O)C(O)C(=O)O | 70 |
| O=C(CC1NC(=O)c2ccccc21)Nc1ccc(-c2ccc(-c3nc4cc(C(F)(F)F)ccc4[nH]3)cc2)cc1 (centres undefined) | 70 |
| COc1ccc2nccc([C@@H](O)CN3CCC(NC(=O)C(c4cc5ccccc5o4)N4CCN(C(c5ccccc5)c5ccccc5)CC4)CC3)c2c1 (some centres undefined) | 100 |
